# aSyn rescue: alpha-synuclein toxicity inhibition in yeast; Yeast expressing alpha-synuclein, growth rescue, BacTiter-Glo, 24 h; Potency, µM (doses to about 46.1 µM), actives largely listed as activators; hit rate 0.14% among 370,000; AID 652106; also: nearly all actives have a fitted effect of over 65% in size
#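 Galactose-induced alpha-syn yeast (OD600=0.02, raffinose-pregrown) + pinned cpd, 24 hr, 30 deg C; growth by BacTiter-Glo luminescence. Growth restoration scores as activation.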
# TDP43 rescue: TDP-43 toxicity inhibition in yeast; TDP-43 expressing yeast growth rescue, BacTiter-Glo, 24 h; Potency, µM (top dose mostly 46.1 µM), actives largely listed as activators; hit rate 1.8% among 410,000; also: nearly all actives have a fitted effect of over 50% in size
#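 Yeast cells expressing TDP-43 under galactose induction are exposed to compounds for 24 hr at 30 deg C. BacTiter-Glo luminescence measures growth, so protective compounds score as activators.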
# FUS yeast rescue: FUS proteinopathy suppression in yeast; Potency, µM (series often up to 76.6 µM), hits mostly activators; S. cerevisiae FUS-expressing, growth rescue, OD600, 24 h; hit rate 0.24% among 390,000; AID 1347120; also: nearly all actives have a fitted effect of over 55% in size
#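 Yeast expressing FUS under galactose induction, OD 0.005 in 2% galactose medium; compounds in a dilution series, 24 h at 30C. Growth rescue by absorbance at 600 nm; CP55940 positive control, DMSO negative.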
# Mito fusion act: inhibitors of mitochondrial division or activators of mitochondrial fusion. hit rate 0.23% among 320,000. S. cerevisiae fusion-defective mutant growth rescue, CellTiterGlo 48 h. Potency, µM (top dose mostly 46.1 µM), most hits filed as activators; also: nearly all actives have a fitted effect of over 45% in size
#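 Growth-rescue viability read-out: after 48 h at the non-permissive 37C in glycerol/ethanol YPEG, yeast mitochondrial fusion mutants are measured by CellTiterGlo luminescence; compounds (23 nl pinned per well) restoring growth score as division inhibitors or fusion activators.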
# Abeta yeast res: compounds reversing amyloid beta toxicity in yeast | Potency, µM (top dose mostly 46.1 µM), hits mostly activators | yeast expressing A-beta42, growth rescue, OD600, 48 h; response scale: 0% DMSO, 100% iron-clioquinol control | hit rate 0.063% among 410,000; also: nearly all actives have a fitted effect of over 55% in size
#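 Growth rescue measured by 600 nm absorbance after 48 h yeast culture at 30 C with compound. Values normalized between DMSO and an equimolar ferric chloride plus clioquinol control.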
# Numbers stand for hits; i = inactive; ? = inconclusive; nt = no result given; ! = repeats disagree; [ ] = another dose, or the depositor's remark. Most compounds without a hit are left out; they make up all but 2.2% or so of the library. Calls follow the shape of the dose curve; as a rule, active = well fitted curve in the direction sought with a large enough effect; inconclusive = small, poorly fitted or top-dose-only effect, or another doubt; inactive = no such curve, though single readings can be large; an effect the other way counts as inactive or inconclusive.
SMILES,aSyn rescue,TDP43 rescue,FUS yeast rescue,Mito fusion act,Abeta yeast res
O=[N+]([O-])c1nn(-c2ccc(Cl)cc2)n(O)c1=NCc1ccccc1Cl,i,?,i,i,i
O=C(O)c1ccc(N/N=C2/CCSc3ccc(F)cc32)cc1,i,10µM,i,i,i
C=CCc1c(C)nc2nc(SCC(=O)Nc3ccc(C)c(C)c3)nn2c1C,nt,i,i,nt,i
O=C(c1ccccc1)N1CCN(c2ncccn2)CC1,i,i,i,i,i
Cn1cc(Cl)c(/C(N)=N/OC(=O)c2ccccc2C(F)(F)F)n1,i,20µM,i,i,i
Cc1ccccc1-c1noc(-c2ccccc2OCC(=O)Nc2ccccc2[N+](=O)[O-])n1,nt,i,i,nt,i
Cc1ccc(S(=O)(=O)Nc2ccc(SC(F)F)cc2)c(C)c1,18µM,i,nt,?,i
O=C(C[C@@H]1C/C=C\CCC(=O)OC[C@@H]2CCCN2C1=O)N[C@@H](CO)Cc1ccccc1,i,i,i,nt,i
COCc1cc(C)nc2sc(C(=O)N3CCCCC3)c(N)c12,i,i,i,i,i
O=[N+]([O-])c1ccc2[nH]nc(-c3ccccc3)c2c1,i,5.6µM,nt,i,i
COc1ccc(C2NC(=S)N(c3ccccc3)C(C)=C2C(=O)Nc2ccccc2)cc1 (configuration not stated),i,i,i,i,i
COc1cccc(C(NC(C)=O)c2nc(-c3ccc(C)c(C)c3)cs2)c1 (configuration not stated),18µM,i,i,nt,i
Cc1c(NC(=O)CSc2ccc(Cl)cc2)cccc1-c1nc2ncccc2o1,i,14.1µM,i,i,i
Cc1cc(C)cc(C(=O)NCC(=O)NNC(=O)CSc2ccccc2F)c1,i[1.84 µM],i,i,i,i
Cc1cccc(Nc2nc(-c3ccccc3)nc3ccccc23)c1,nt,25µM,i,nt,i
Cc1ccc(CNC(=O)CSc2c3c(nc4cc(Cl)ccc24)CCCC3)o1,i,16µM,?,i,i
CCCN(C(=O)COc1cc(=O)n(CC)c2ccccc12)c1ccc(C(C)C)cc1,nt,22µM,?,nt,i
CCOC(=O)Cn1c(=NC(=O)CSC(C)=O)sc2cc(F)ccc21,i,?,i,i,6.3µM
COCCN1Cc2cccc(C(=O)Nc3cc(C)cc(C)c3)c2C1=O,i,i,i,i,i
Cc1ccc(N=c2ssnc2Cl)cc1,i,i,i,i,i
Cc1ccc(NC(=O)Cn2cc(C(=O)c3ccco3)c3ccccc32)c(C)c1,nt,i,i,i,i
COc1cc(F)c(C2=CC(=O)C[C@H](c3ccc(Cl)cc3)C2)cc1F,i,?,i,?,i
COc1ccccc1N1CCN(C(=O)c2sc3nc(-c4ccc(F)cc4)cn3c2C)CC1,i,11µM,?,?,i
O=C(CSc1nccn1-c1ccc(F)cc1)Nc1ccc(OC(F)(F)F)cc1,nt,15.8µM,i,nt,?
Cc1nc2c(OCc3ccc(C(F)(F)F)cc3)cccn2c1N(C)C(=O)CCC1CCCC1,i,i,22µM,nt,i
SMILES,aSyn rescue,TDP43 rescue,FUS yeast rescue,Mito fusion act,Abeta yeast res
CCCCOc1ccc(C(=O)O)cc1,i,?,i,i,i
COc1ccc(NC(=O)NCc2ccncc2)c(OC)c1,nt,i,i,i,i
CC(CCc1ccccc1)NC(=O)c1cc2sccc2n1C (configuration not stated),i,i,i,i,i
COc1ccc(-c2cc(C(F)(F)F)nc(S(C)(=O)=O)n2)cc1,i,13µM,i,i,i
Cn1ncc2c(Nc3cc(C(F)(F)F)ccc3Cl)ncnc21,nt,14µM,i,nt,i
CN(C)C(CNc1ncnc2sc3c(c12)CCCC3)c1ccco1 (configuration not stated),i,i,?,i,i
Cc1ccc(C(=O)Oc2cccc(NC(=O)c3ccccc3)c2)cc1C,i,i,nt,10µM,?

# High-throughput results deposited in PubChem BioAssay by National Center for Advancing Translational Sciences (NCATS).
